Screens as filed in PubChem BioAssay.
A3A deaminase – blocks human APOBEC3A ssDNA deamination; recombinant A3A, FAM/TAMRA ssDNA deamination fluorescence; inhibition, % at 20 µM; P31941; actives 0.41% (n = 330,000);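 active = at least 40% inhibition at 20 µM here, with at most 30% in a related deaminase screen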;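 note: plate controls were A3A with DMSO for no effect and wells lacking A3A enzyme for full effect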
Target sequence (P31941 whole entry, looked up): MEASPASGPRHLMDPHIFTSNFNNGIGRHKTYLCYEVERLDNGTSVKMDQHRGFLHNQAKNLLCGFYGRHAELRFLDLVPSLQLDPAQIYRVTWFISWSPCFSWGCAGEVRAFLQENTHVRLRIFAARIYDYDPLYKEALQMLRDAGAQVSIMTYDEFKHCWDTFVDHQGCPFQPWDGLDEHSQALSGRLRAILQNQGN
VLA-4 inh – inhibition in a human VLA-4 binding assay; P13612; inhibition, % (about 7 µM as worked out from the volumes in the protocol); VLA-4 expressing cells, ligand binding flow cytometry; AID 2557; actives 0.2% (n = 330,000); in the data active = inhibition above about 50%
GRK2 aptamer HTS – human GRK2 inhibition via aptamer displacement. AID 488847. bead flow cytometry, FAM-aptamer displacement from GRK2. actives 0.59% (n = 330,000). P25098. inhibition of aptamer binding, % at 10 µM;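 active = inhibition of aptamer binding above 40%, roughly 3 SD of noise, on plates passing a quality check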;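 note: median bead fluorescence of bound FAM aptamer so fluorescent compounds give negative values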
APOBEC3G inh – inhibitors of human APOBEC3G DNA deaminase; actives 0.28% (n = 330,000); AID 493012; inhibition, % at 20 µM; recombinant A3G, ssDNA deamination FAM/TAMRA fluorescence;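 active = inhibition of at least 40% at 20 µM, with no more than 30% in the related APOBEC3A deaminase screen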;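 note: plate controls were DMSO wells with A3G for no effect and wells lacking A3G enzyme for full effect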
Target sequence (Q9HC16 whole entry, looked up): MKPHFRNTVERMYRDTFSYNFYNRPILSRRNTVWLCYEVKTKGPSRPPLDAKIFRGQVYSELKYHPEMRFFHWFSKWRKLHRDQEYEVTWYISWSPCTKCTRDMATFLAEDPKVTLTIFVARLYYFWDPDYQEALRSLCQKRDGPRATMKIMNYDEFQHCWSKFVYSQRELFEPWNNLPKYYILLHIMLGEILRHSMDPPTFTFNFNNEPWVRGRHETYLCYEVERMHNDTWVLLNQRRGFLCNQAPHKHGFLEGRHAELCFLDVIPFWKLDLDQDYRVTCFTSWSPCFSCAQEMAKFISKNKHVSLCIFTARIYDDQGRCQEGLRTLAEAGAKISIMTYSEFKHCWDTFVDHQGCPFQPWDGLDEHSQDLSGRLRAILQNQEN
GRK2 CP1 – confirmation of human GRK2 inhibitors displacing RNA aptamer; aptamer displacement, % at 10 µM; actives 4% (n = 2,000); shares compounds with GRK2 aptamer HTS; bead-bound GRK2, FAM-aptamer displacement, flow cytometry;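 active = aptamer displacement above 40%, near three times the noise of non-fluorescent compounds, on plates passing quality checks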;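 note: negative values mostly reflect intrinsic compound fluorescence rather than true enhancement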
Aptamer quench 1 – fluorescent aptamer quenching in GRK2 counter-screen dose response. shares compounds with GRK2 aptamer HTS. Fluorescent RNA aptamer beads, flow cytometry; hits give high values. fluorescence change (kMESF span), kMESF (no concentration beside the values). 110 tested, under 10 active. AID 504521;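 active = compounds whose bead fluorescence drops by more than 37 kMESF across the dose range, marking them as dye quenchers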
FAM quench CP1 – aptamer fluorescence quenching in GRK2 counter-screen; fluorescence response (% of DMSO), % at 10 µM; 2,000 tested, under 10 active; Carboxyfluorescein RNA aptamer on beads, flow cytometry quenching; hits give low values; AID 504580; shares compounds with GRK2 aptamer HTS;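 active = compounds that quench the bead-bound fluorescent RNA probe, cutting fluorescence to under half of the solvent control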;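 note: counterscreen run without GRK2 so only probe quenching by compound is measured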
* hit, by the source's call. The list is not random: actives were taken first. Their share in the collection is about 1.4%.

For COc1ccc(OC)c(N(CC(=O)Nc2ccc3c(c2)OCO3)S(=O)(=O)c2ccccc2)c1 the results were A3A deaminase 1, VLA-4 inh 0, GRK2 aptamer HTS 1 and APOBEC3G inh -5.
Screening O=C(c1ccccn1)C1CCCN(Cc2cn[nH]c2-c2cc3ccccc3o2)C1 (stereo not drawn) returned A3A deaminase 0, VLA-4 inh 9, GRK2 aptamer HTS 90*, APOBEC3G inh -3, GRK2 CP1 2 and FAM quench CP1 100.
`CCC(C)n1c(-c2cccc(S(=O)(=O)N3CCOCC3)c2)n[nH]c1=S` (stereo not drawn) gave A3A deaminase -4 and APOBEC3G inh 26.
`c1cc[n+](CCCC[n+]2ccccc2)cc1` gave A3A deaminase -4, VLA-4 inh 17, GRK2 aptamer HTS 0 and APOBEC3G inh 2.
Screening O=C(NCc1cccs1)c1cccc(Nc2nc3ccc(Br)cc3[nH]2)c1 returned A3A deaminase 2, VLA-4 inh 18, GRK2 aptamer HTS 0 and APOBEC3G inh -2.
`CC(=O)C[C@H]1c2cc(C(F)(F)F)ccc2S(=O)(=O)N1C1CCCC1` gave A3A deaminase -1, VLA-4 inh 13, GRK2 aptamer HTS 46*, APOBEC3G inh -8, GRK2 CP1 -1 and FAM quench CP1 102.
`CSc1ccc(CN2CCN(C(C)C)C(CCO)C2)cc1` (stereo not drawn) gave A3A deaminase 1, VLA-4 inh 4, GRK2 aptamer HTS 91*, APOBEC3G inh -4, GRK2 CP1 -4 and FAM quench CP1 104.
Screening COc1ccc(CNC(=O)NS(=O)(=O)c2ccc(C)cc2)cc1 returned A3A deaminase -1, VLA-4 inh -17, GRK2 aptamer HTS 2 and APOBEC3G inh -13.
For O=C(CCc1n[nH]c(=O)[nH]c1=O)N/N=C/c1ccco1 the results were A3A deaminase 22, VLA-4 inh 8, GRK2 aptamer HTS 44*, APOBEC3G inh 0, GRK2 CP1 25 and FAM quench CP1 96.
For COC(=O)c1cc2c(ccn2-c2ccc(F)cc2)n1Cc1ccc(C#N)cc1 the results were A3A deaminase 1, VLA-4 inh -10, GRK2 aptamer HTS 0 and APOBEC3G inh 3.
For Cc1ccnc(NS(=O)(=O)c2ccc(NC(=O)C(C)(C)C)cc2)n1 the results were A3A deaminase 1, VLA-4 inh 7, GRK2 aptamer HTS 1 and APOBEC3G inh -5.
Cc1ccc(-c2n[nH]c3c2C(c2cccc(O)c2)N(c2ccc(C(=O)O)cc2)C3=O)cc1 (stereo not drawn) was read as A3A deaminase -9, VLA-4 inh 0, GRK2 aptamer HTS 0 and APOBEC3G inh -3.
N=c1c2c(n(Cc3ccc(Br)cc3)c3c1CCC3)CCCC2 was read as A3A deaminase 0, VLA-4 inh 1, GRK2 aptamer HTS 0 and APOBEC3G inh -8.
`COC(=O)c1ccc(Nc2nc(N3CCOCC3)nc(N3CCOCC3)n2)cc1` gave A3A deaminase -4, VLA-4 inh 4, GRK2 aptamer HTS 1 and APOBEC3G inh -8.
`CC(=O)Nc1nnc(-c2ccc(Cl)s2)o1` gave A3A deaminase -6, VLA-4 inh 18, GRK2 aptamer HTS 0 and APOBEC3G inh -11.
For COc1ccc(S(=O)(=O)/N=C2/NC(=O)/C(=C\c3ccco3)S2)cc1 the results were A3A deaminase 90, VLA-4 inh 4, GRK2 aptamer HTS 7 and APOBEC3G inh 62.
For O=C(N[C@@H]1CCC(=O)N(CC[C@H](Oc2ccccc2)c2ccccc2)CC1)OCc1ccccc1 the results were A3A deaminase -3, VLA-4 inh 6, GRK2 aptamer HTS 0 and APOBEC3G inh -8.
C=CCn1c[n+](CC(=O)c2ccc(Br)s2)c2ccccc21 was read as A3A deaminase 2, VLA-4 inh 0, GRK2 aptamer HTS 57*, APOBEC3G inh -3, GRK2 CP1 -4 and FAM quench CP1 103.
`COc1ccccc1N=Nc1ccc(O)c2ncccc12` gave A3A deaminase 2, VLA-4 inh 5, GRK2 aptamer HTS 3 and APOBEC3G inh 2.
Screening COc1ccc(/C=C/C=N/NC(=O)COc2ccc(OC)cc2)cc1 returned A3A deaminase -2, VLA-4 inh 16, GRK2 aptamer HTS 0 and APOBEC3G inh -3.
`CCOc1ccc2nc(Nc3nc(CSc4nnnn4-c4ccccc4)cc(=O)[nH]3)nc(C)c2c1` gave A3A deaminase 4, VLA-4 inh 13, GRK2 aptamer HTS 3 and APOBEC3G inh 26.
Screening Cn1c(SCCC#N)nnc1-c1ccc(F)cc1 returned A3A deaminase -1, VLA-4 inh 0, GRK2 aptamer HTS 0 and APOBEC3G inh -7.
O=C(CCS(=O)(=O)c1ccc(Br)s1)N1CCc2ccccc21 was read as A3A deaminase 1, VLA-4 inh 3, GRK2 aptamer HTS 0, APOBEC3G inh -6, GRK2 CP1 2, Aptamer quench 1 3.6 and FAM quench CP1 98.
For COc1ccc(Cl)cc1Nc1nnc(-c2ccncc2)s1 the results were A3A deaminase 16, VLA-4 inh 5, GRK2 aptamer HTS 55*, APOBEC3G inh 14, GRK2 CP1 -11 and FAM quench CP1 103.
`COc1ccc(C(C(=O)NCCC(C)C)N(CCO)C(=O)c2snc(C(N)=O)c2N)cc1OC` (stereo not drawn) gave A3A deaminase -7, VLA-4 inh 10, GRK2 aptamer HTS 0 and APOBEC3G inh -6.
Screening O=C(NCc1ccco1)c1cccc(NC(=O)c2ccccc2)c1 returned A3A deaminase 0, VLA-4 inh 13, GRK2 aptamer HTS 0, APOBEC3G inh -9, GRK2 CP1 -3 and FAM quench CP1 106.
`COc1ccc(Cc2nc3ccc(C(=O)N4C[C@@H](C)O[C@@H](C)C4)cc3o2)cc1OC` gave A3A deaminase -3, VLA-4 inh -106, GRK2 aptamer HTS 5 and APOBEC3G inh -7.
COC(=O)c1ccc(/C=N/Nc2nc3ccccc3[nH]2)cc1 was read as A3A deaminase 2, VLA-4 inh 3, GRK2 aptamer HTS 0 and APOBEC3G inh -2.
OC(COc1ccc(C2C=CCC2)cc1)CN1CCCCC1 (stereo not drawn) was read as A3A deaminase -1, VLA-4 inh -1, GRK2 aptamer HTS 62*, APOBEC3G inh -6, GRK2 CP1 -75 and FAM quench CP1 105.
